D2 antag: HTS Assay for Allosteric Antagonists of the Human D2 Dopamine Receptor: Primary Screen for Antagonists; HEK293 TREx D2 cells, calcium flux, dopamine EC80; inhibition, % at 10 µM; hit rate 2% among 340,000; AID 485344, 2010; in the data active = inhibition above about 30%; inactive = below that, where a call was filed; also: 0% is about no effect
Target sequence (P14416 whole entry, looked up): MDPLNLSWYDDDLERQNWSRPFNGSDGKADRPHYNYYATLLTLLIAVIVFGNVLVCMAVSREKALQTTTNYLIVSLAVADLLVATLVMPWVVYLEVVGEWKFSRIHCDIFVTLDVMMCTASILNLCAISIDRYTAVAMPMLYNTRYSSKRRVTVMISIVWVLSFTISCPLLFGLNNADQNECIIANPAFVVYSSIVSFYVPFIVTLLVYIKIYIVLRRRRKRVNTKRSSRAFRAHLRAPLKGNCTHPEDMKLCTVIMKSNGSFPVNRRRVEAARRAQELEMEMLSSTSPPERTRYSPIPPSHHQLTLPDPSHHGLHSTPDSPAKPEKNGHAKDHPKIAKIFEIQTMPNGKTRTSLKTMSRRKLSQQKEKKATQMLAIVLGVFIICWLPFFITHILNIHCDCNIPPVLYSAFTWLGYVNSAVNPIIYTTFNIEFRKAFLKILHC
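Dopamine at EC80 is the agonist stimulus; test compounds precede it by 180 s. Calcium flux read kinetically in a force-coupled, inducible HEK293 T-REx D2 cell line.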
D2 PAM-1: HTS Assay for Positive Allosteric Modulators of the Human D2 Dopamine Receptor: Primary Screen for Potentiators. D(2) dopamine receptor (Homo sapiens), P14416. HEK293 T-REx D2, calcium flux, EC20 dopamine potentiation. potentiation, % at 10 µM. AID 485347, 2010. hit rate 0.34% among 340,000;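 active = potentiation over 3 SD above the plate norm, cut at about 30% in these data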; also: 0% is about no effect
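Cells plated with tetracycline inducer and held overnight at 30 C; calcium dye loaded 30–90 min at room temperature; baseline taken, compound added and read 180 s; EC20 dopamine then added and read 180 s.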
D2 ag-1: HTS Assay for Allosteric Agonists of the Human D2 Dopamine Receptor: Primary Screen for Agonists. D(2) dopamine receptor (Homo sapiens), P14416. HEK293 T-REx D2 cells, calcium flux agonist mode. activation, % at 2 µM. hit rate 0.53% among 340,000. AID 485358, 2010;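 active = activation over 3 SD above normal in the single-dose calcium agonist read, cut at about 30% in these data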; also: 0% is about no effect
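Tetracycline-induced HEK293 T-REx cells with force-coupled D2 receptor, plated overnight at 30 C, loaded with no-wash calcium dye. After a 10 s baseline, compound was pin-added and calcium flux read kinetically for 180 s; calcium rises flagged agonists.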
D2 PAM-2: Beta-Arrestin HTS for Positive Allosteric Modulators of the Human D2 Dopamine Receptor: Potentiators. D(2) dopamine receptor (Homo sapiens), P14416. DiscoveRx D2 beta-arrestin cells, luminescence, 90 min; 100% = 57 uM dopamine signal. potentiation, % (test concentration not listed). hit rate 0.23% among 360,000; in the data active = potentiation above about 50%
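D2 cells co-treated with compound plus 50 nM dopamine (EC20) for 90 min at 37 deg C to detect potentiation. Beta-arrestin recruitment was read as enzyme-fragment luminescence after 1 h at ambient temperature. Full response was set by 57 uM dopamine.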
D2 ag-2: Beta-Arrestin HTS for Positive Allosteric Modulators of the Human D2 Dopamine Receptor: Agonists. D(2) dopamine receptor (Homo sapiens), P14416. DiscoveRx PathHunter D2 beta-arrestin, luminescence, 90 min; 100% = 57 uM dopamine signal. activation, % (concentration not given with the values). hit rate 0.084% among 360,000. AID 624465, 2012; in the data active = activation above about 40%
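Agonist mode: compounds alone added to overnight-plated D2 PathHunter cells for 90 min at 37 C, with 57 uM final dopamine (EC100) defining full response. Beta-arrestin recruitment detected by chemiluminescent reagent, read after 1 h at ambient temperature.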
An asterisk follows results filed as active. Compounds with a hit are over-represented: about 2.4% of the library has one in this group of screens.

For CCN(CC)S(=O)(=O)c1cc(NC(=O)C(C)N2CCN(Cc3ccc4c(c3)OCO4)CC2)ccc1C (centres undefined) the results were D2 antag 84*, D2 PAM-1 -26, D2 ag-1 -1, D2 PAM-2 -53 and D2 ag-2 -5.
Screening COc1cc(C(=O)O/N=C(\N)c2ccc([N+](=O)[O-])cc2)cc(OC)c1OC returned D2 antag 13, D2 PAM-1 -6, D2 ag-1 1, D2 PAM-2 15 and D2 ag-2 8.
Screening O=c1oc(-c2ccccc2Cl)nc2ccsc12 returned D2 antag 31*, D2 PAM-1 13, D2 ag-1 1, D2 PAM-2 -13 and D2 ag-2 -10.
For CCc1ccccc1NC(=S)NC1CC2CCCC(C1)N2Cc1cccs1 (centres undefined) the results were D2 antag 72*, D2 PAM-1 -23, D2 ag-1 -1, D2 PAM-2 -19 and D2 ag-2 -1.
`O=C(NNC(=O)c1cc2ccccc2o1)c1ccc(F)cc1` gave D2 antag 8, D2 PAM-1 -3, D2 ag-1 -1, D2 PAM-2 -15 and D2 ag-2 -2.
COc1cccc(OCC(O)CN2CCN(c3ccc(Cl)cc3)CC2)c1 (centres undefined) was read as D2 antag -42, D2 PAM-1 -17, D2 ag-1 7, D2 PAM-2 -26 and D2 ag-2 -4.
`COc1ccccc1N1CCN(C(=O)Cn2cnc3onc(-c4ccc(F)cc4)c3c2=O)CC1` gave D2 PAM-1 -1 and D2 ag-1 -1.
For COC(=O)Cc1c(C)c2ccc3c(c2oc1=O)CN(Cc1ccccc1OC)CO3 the results were D2 PAM-1 17 and D2 ag-1 -1.
`COc1ccc(Cl)c2c1[nH]c1nc(SCc3cccnc3)nnc12` gave D2 antag 17, D2 PAM-1 -7, D2 ag-1 2, D2 PAM-2 -6 and D2 ag-2 -5.
For CCN(CC)CCNC(=O)c1cn(-c2ccccc2)nc1-c1cccs1 the results were D2 antag 37*, D2 PAM-1 -24, D2 ag-1 1, D2 PAM-2 -17 and D2 ag-2 -1.
CCOC(=O)c1sc(-c2ccccc2)nc1C was read as D2 antag 0, D2 PAM-1 2, D2 ag-1 1, D2 PAM-2 1 and D2 ag-2 1.
Clc1ccc(/C=C\c2nccc3c2[nH]c2ccccc23)cc1 was read as D2 antag 66*, D2 PAM-1 -40, D2 ag-1 0, D2 PAM-2 -29 and D2 ag-2 1.
O=c1cnnc(NCc2ccccc2)[nH]1 was read as D2 antag 22, D2 PAM-1 36*, D2 ag-1 0, D2 PAM-2 -15 and D2 ag-2 -2.
CC(C)(C)OC(=O)N1CCC(c2c(C(=O)Nc3ccc4c(c3)OCCO4)cnn2-c2ccc(F)cc2F)CC1 was read as D2 PAM-1 4 and D2 ag-1 1.
`COc1ccc(S(=O)(=O)CCc2nc3ccccc3s2)cc1` gave D2 antag 59*, D2 PAM-1 -3, D2 ag-1 0, D2 PAM-2 -2 and D2 ag-2 -3.
For O=C(Cc1ccc(Cl)cc1)Nc1ccc2oc(=O)ccc2c1 the results were D2 antag 12, D2 PAM-1 4, D2 ag-1 -2, D2 PAM-2 -3 and D2 ag-2 -2.
Cc1noc(C)c1S(=O)(=O)NCCc1csc2nc(-c3ccc(Cl)cc3)nn12 was read as D2 PAM-1 -8 and D2 ag-1 1.
For O=C(O)c1cc(NS(=O)(=O)c2ccc3ccccc3c2)ccc1O the results were D2 antag 11, D2 PAM-1 7, D2 ag-1 0, D2 PAM-2 -22 and D2 ag-2 -3.
For COc1ccc(C(=O)Nc2ccc3c(c2)N(C2CCCC2)C(=O)c2ccccc2S3)cc1OC the results were D2 PAM-1 8 and D2 ag-1 0.
COc1ccc(-c2noc(-c3ccccc3C(=O)NCc3ccco3)n2)cc1 was read as D2 antag 4, D2 PAM-1 -4, D2 ag-1 0, D2 PAM-2 -20 and D2 ag-2 -8.
O=c1[nH]c(/C=C/c2cccc3ccccc23)nc2ccccc12 was read as D2 antag 3, D2 PAM-1 0, D2 ag-1 -1, D2 PAM-2 -13 and D2 ag-2 -4.
For Cc1nnc(Sc2nc3c(c(=O)[nH]c(=O)n3C)n2CCc2ccccc2)s1 the results were D2 antag 50*, D2 PAM-1 2, D2 ag-1 -1, D2 PAM-2 -1 and D2 ag-2 5.
For O=C(Nc1ccc(N2CCOCC2)c(Cl)c1)c1ccc2c(c1)OCCO2 the results were D2 antag 31*, D2 PAM-1 19, D2 ag-1 2, D2 PAM-2 -4 and D2 ag-2 5.
For CCOC(=O)c1c(C)[nH]c(CCC(=O)Nc2ccccc2C(=O)OC)c1C the results were D2 PAM-1 -6 and D2 ag-1 0.
`Cc1nc2c3ccccc3n(CCN3CCCCC3)c2s1` gave D2 antag 40*, D2 PAM-1 4 and D2 ag-1 -1.
`CCCn1c2ccccc2c2cnn(CC(=O)NC3CCCC(C)C3C)c(=O)c21` (centres undefined) gave D2 antag 35*, D2 PAM-1 -5, D2 ag-1 0, D2 PAM-2 4 and D2 ag-2 0.
CN(C)c1ccc2c3c(cccc13)C(=O)N(c1ccccc1)C2=O was read as D2 antag 16, D2 PAM-1 -6 and D2 ag-1 8.
CCCOc1ccc(C2c3c(oc4ccccc4c3=O)C(=O)N2CCCN2CCOCC2)cc1 (centres undefined) was read as D2 antag 36*, D2 PAM-1 -3, D2 ag-1 1, D2 PAM-2 3 and D2 ag-2 -2.
Screening Cc1cc(-c2ccc(S(=O)(=O)N3CCN(c4ccc(Cl)cc4)CC3)s2)on1 returned D2 PAM-1 9 and D2 ag-1 1.
CCCNC(=O)CSC1=N/C(=C/c2ccc(F)cc2)C(=O)N1CC was read as D2 antag 35*, D2 PAM-1 9, D2 ag-1 0, D2 PAM-2 -13 and D2 ag-2 -2.
